A selection: hits, their analogues and other compounds. The true share with any hit is near 1.5%.
FEN1 inhibitor: inhibitors of human flap endonuclease 1; Potency, µM (highest dose often 114 µM), for inactives: top-dose activity change, negative = inhibition, hits mostly inhibitors; 0.35% of 390,000 active; P39748; Recombinant FEN1 flap cleavage, fluorescence, 15 min; AID 588795; further: potency means the concentration at half of the fitted maximal effect; nearly all actives have a fitted effect of over 65% in size
Target sequence (P39748 whole entry, looked up): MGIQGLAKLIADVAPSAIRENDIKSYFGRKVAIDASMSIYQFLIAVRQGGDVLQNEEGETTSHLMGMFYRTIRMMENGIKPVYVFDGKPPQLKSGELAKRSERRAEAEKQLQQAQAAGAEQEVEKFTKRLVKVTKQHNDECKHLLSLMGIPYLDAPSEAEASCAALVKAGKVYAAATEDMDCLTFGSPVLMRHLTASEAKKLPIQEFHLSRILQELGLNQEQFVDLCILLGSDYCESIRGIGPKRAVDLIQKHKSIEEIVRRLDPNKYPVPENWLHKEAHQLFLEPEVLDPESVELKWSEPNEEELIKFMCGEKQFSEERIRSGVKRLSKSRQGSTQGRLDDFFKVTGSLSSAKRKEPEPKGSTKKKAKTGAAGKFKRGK
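With each library titrated from low to high concentration, compounds met 10 nM FEN1 for 15 min at room temperature before 50 nM substrate was added; readings at 0 and 15 min fed four-parameter Hill curve fits.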
RECQ1 inh-1: blocks DNA unwinding by human RECQ1; RECQ1 DNA unwinding, red fluorescence kinetic read; Potency, µM (highest dose often 57.3 µM), without a hit: at the top dose activity, negative = inhibition, actives largely listed as inhibitors; 0.54% of 240,000 active; AID 2549;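 further: potency means the concentration at half of the fitted maximal effect; plate controls were vehicle for no effect and no enzyme for full effect; nearly all actives have a fitted effect of over 30% in size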
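50 nM RECQ1T1 preincubated 15 min with compound in Tris pH 8.0 buffer with MgCl2, DTT, Tween-20 and 2.5 ug/ml poly(dI-dC); started with 200 nM TAMRA/BHQ-2 forked duplex and 2 mM ATP. Unwinding read as fluorescence (525/598 nm), two reads 2 h apart.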
WRN helicase inh: WRN helicase (human) inhibition; Q14191; WRN helicase unwinding, fluorescent forked duplex, kinetic; Potency, µM (top dose mostly 114 µM), for the others: top-dose activity change, negative = inhibition, actives largely listed as inhibitors; 0.46% of 360,000 active; AID 651768; further: potency means the concentration at half of the fitted maximal effect; nearly all actives have a fitted effect of over 55% in size
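Fluorescence dequenching readout, ex 525 nm/em 598 nm, kinetic mode: forked duplex DNA (100 nM final) with adjacent fluorophore and quencher unwound by WRN (20 nM final) with 2 mM ATP. Compound preincubation 15 min, room temperature.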
APE1 inh-1: blocks human APE1 abasic DNA cleavage. 0.35% of 350,000 active. recombinant APE1, TAMRA/BHQ-2 abasic DNA cleavage fluorescence. Potency, µM (series often up to 65.8 µM), for inactives: top-dose activity change, negative = inhibition, usual class: inhibitors;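 further: potency means the concentration at half of the fitted maximal effect; plate controls were vehicle for no effect and reference inhibitor for full effect; nearly all actives have a fitted effect of over 55% in size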
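Measures dequenching upon AP-site incision of a 5'-TAMRA/3'-BHQ-2 THF-containing duplex, 50 nM; human APE1 0.75 nM after 15 min room-temperature exposure to compound; kinetic three-point read at one-minute spacing.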
BLM inh-1: inhibitors of human Bloom syndrome helicase BLM; P54132; recombinant BLM DNA unwinding, fluorescence dequenching; Potency, µM (highest dose often 56.1 µM), for the others: top-dose activity change, negative = inhibition, hits mostly inhibitors; 0.2% of 350,000 active;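 further: potency means the concentration at half of the fitted maximal effect; plate controls were vehicle for no effect and no enzyme for full effect; nearly all actives have a fitted effect of over 35% in size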
PI5P4K alpha inh: PI5P4K alpha (human) kinase inhibition | P48426 | PI5P4Kalpha enzyme, ADP-Glo luminescence, 60 min; active compounds read low | max response, % | 1.2% of 330,000 active | AID 652105; active means max response of -50% or lower; inconclusive means between -30% and -50%; inactive means -30% or higher; further: value at the top dose of about 77 µM
Target sequence (P48426 whole entry, looked up): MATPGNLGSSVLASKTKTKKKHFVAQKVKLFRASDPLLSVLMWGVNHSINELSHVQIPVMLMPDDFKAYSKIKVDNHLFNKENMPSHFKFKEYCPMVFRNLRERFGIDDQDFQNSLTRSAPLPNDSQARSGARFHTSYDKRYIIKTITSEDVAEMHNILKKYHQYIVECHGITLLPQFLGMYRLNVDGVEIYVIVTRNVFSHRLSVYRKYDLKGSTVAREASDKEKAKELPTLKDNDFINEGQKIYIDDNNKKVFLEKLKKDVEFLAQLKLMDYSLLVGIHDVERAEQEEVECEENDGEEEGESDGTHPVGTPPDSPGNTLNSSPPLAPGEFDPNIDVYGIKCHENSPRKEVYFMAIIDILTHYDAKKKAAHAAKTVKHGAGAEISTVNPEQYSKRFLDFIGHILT
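ADP-Glo luminescence end-point read after a 60 min room-temperature kinase reaction of PI5P4Kalpha plus substrate, initiated with ATP at 5 microM final. Buffer: 0.038 M HEPES pH 7.4, EGTA, 0.1% CHAPS, 5% DMSO.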
DNA dye displace: counter-screen for APE1 inhibitors: DNA dye displacement. shares compounds with APE1 inh-1. DNA fluorescent dye displacement counterscreen, fluorescence. Potency, µM (highest dose often 28.5 µM), inactives show at the highest dose activity change, negative = inhibition, actives largely listed as inhibitors. 7% of 480 active;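 further: loss of thiazole orange fluorescence as the dye is displaced from duplex DNA; potency means the concentration at half of the fitted maximal effect; 0% = ThO with dsDNA and no compound and -100% = ThO without dsDNA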
EndoIV counter: Endo IV (E. coli) inhibition counter-screen; Potency, µM (top dose mostly 27.1 µM), for inactives: at the highest dose activity change, negative = inhibition, hits mostly inhibitors; E. coli Endo IV, fluorogenic AP-site DNA cleavage; 4% of 560 active; shares compounds with APE1 inh-1;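 further: potency means the concentration at half of the fitted maximal effect; plate controls were uninhibited enzyme wells for no effect and no enzyme buffer wells for full effect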
APE1 inh-2: APE1 (human) endonuclease inhibition, confirmation; shares compounds with APE1 inh-1; purified APE1, fluorogenic abasic-site DNA cleavage; Potency, µM (titrated, usually from 57.1 µM), for the others: top-dose activity change, negative = inhibition, most hits filed as inhibitors; 44% of 750 active; AID 2572; further: potency means the concentration at half of the fitted maximal effect; nearly all actives have a fitted effect of over 30% in size
APE1 FP inh: compounds that displace a DNA probe from human APE1; 7% of 480 active; APE1 binding to TAMRA-labelled double-stranded DNA, fluorescence polarization displacement; shares compounds with APE1 inh-1; Potency, µM (top dose mostly 28.5 µM), inactives show at the highest dose activity, negative = inhibition, hits mostly inhibitors; further: potency means the concentration at half of the fitted maximal effect
BLM inh-2: BLM (human) helicase inhibition, confirmation; shares compounds with BLM inh-1; BLM DNA unwinding, fluorescence quenching, biochemical; Potency, µM, for the others: max response, negative = inhibition, hits mostly inhibitors; 40% of 220 active; AID 2585;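 further: strand separation dequenches TAMRA so unwinding raises red fluorescence; potency means the concentration at half of the fitted maximal effect; series mostly up to about 69 µM; nearly all actives have a fitted effect of over 45% in size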
RECQ1 conf: confirmation of human RECQ1 helicase inhibitors; shares compounds with RECQ1 inh-1; RECQ1 helicase DNA unwinding, fluorescence; Potency, µM (series often up to 229 µM), inactives show top-dose activity change, negative = inhibition, hits mostly inhibitors; 28% of 610 active; AID 2708; further: potency means the concentration at half of the fitted maximal effect; nearly all actives have a fitted effect of over 45% in size
RECQ1 ADP FP: ADP displacement flagged in RECQ1 inhibitor counter-screen; shares compounds with RECQ1 inh-1; ADP fluorescence polarization displacement counterscreen; Potency, µM (highest dose often 228 µM), without a hit: at the highest dose activity change, negative = inhibition, usual class: inhibitors; 27% of 530 active; AID 2711; further: potency means the concentration at half of the fitted maximal effect; nearly all actives have a fitted effect of over 45% in size
RECQ1 inh-2: RECQ1 helicase inhibition confirmed, round 2. shares compounds with RECQ1 inh-1. recombinant RECQ1 DNA unwinding, red fluorescence. Potency, µM (top dose mostly 119 µM), for the others: at the top dose activity, negative = inhibition, most hits filed as inhibitors. 15% of 1,100 active. AID 504841; further: potency means the concentration at half of the fitted maximal effect; nearly all actives have a fitted effect of over 50% in size
Starred values were filed as active, the others as inactive; i = inactive; ? = inconclusive; · = not tested or not shown; ! = a repeat was not active; [ ] = dose if it differs, or a comment. Unless noted, the call rests on the fitted dose curve; in most records, active means well fitted curve in the direction sought with a large enough effect; inconclusive means small, poorly fitted or top-dose-only effect, or another doubt; inactive means no such curve, though single readings can be large; an effect the other way counts as inactive or inconclusive. Unless noted, on the % scale 0 is the no-effect control and ±100 the full control effect.

SMILES | FEN1 inhibitor | RECQ1 inh-1 | WRN helicase inh | APE1 inh-1 | BLM inh-1 | PI5P4K alpha inh | DNA dye displace | EndoIV counter | APE1 inh-2 | APE1 FP inh | RECQ1 inh-2 | others
O=c1cc(-c2ccc(O)cc2)oc2cc(O)c(C3OC(CO)C(O)C(O)C3O)c(O)c12 (configuration not stated) | ? | ? | ? | 7.1µM* | -16% | -19 | -10% | -1% | 13µM* | 2% | 50µM*
C=C(C)C(=O)Nc1cccc(C2=NOC3(C2)C[C@@H](C(N)=O)N(C(=O)c2ccc(OC)cc2)C3)c1 (some centres not stated) | ? | 7.9µM* | ? | ? | -7% | ? | · | · | ? | · | · | RECQ1 conf=25µM*;RECQ1 ADP FP=35µM*
O=C1N/C(=C/c2cccn2-c2ccccc2)C(=O)N1Cc1ccc(F)cc1 | 1% | 8% | 4% | -2% | -7% | 10 | · | · | · | · | ·
Cc1ccc2c(=O)c3ccccc3n(CCCN)c2c1C | · | 32µM*! | · | 4.5µM*! | 29% | · | 14µM* | -91%[57.1 µM] | 8.9µM* | -80%[57.1 µM] | 18µM*
CCCSC1=N/C(=C\C=C\c2ccco2)C(=O)S1 | 50µM* | 7.9µM* | ? | 4µM* | 20µM* | -67* | -3% | 18% | ? | ? | ? | RECQ1 conf=32µM*;RECQ1 ADP FP=13µM*
Cc1ccc(NCc2nnc(SCC(=O)O)n2Cc2ccccc2)cc1Cl | -7% | 22% | -10% | -3% | 0% | -4 | · | · | · | · | · | RECQ1 conf=8%;RECQ1 ADP FP=3%
Cc1cc2c(cc1S(=O)(=O)CCC(=O)N1CCCCC1C)OCC(=O)N2 (configuration not stated) | 6% | · | · | · | -3% | · | · | · | · | · | ·
ClCc1cc2ccccc2nc1Cl | 2% | i | 1% | 28% | 0% | 1 | · | · | · | · | ·
O=C(CSc1n[nH]c(-c2ccncc2)n1)c1ccccc1 | 8% | 6% | -4% | 2% | 0% | · | · | · | · | · | ·
O=C(NN1C(=O)C2CC=C(Cl)CC2C1=O)c1ccncc1 (configuration not stated) | -2% | 13µM* | ? | ? | -14% | ? | · | · | -18% | · | 13µM* | RECQ1 conf=32µM*;RECQ1 ADP FP=?
O=C(CSc1ccsc1[N+](=O)[O-])NC1CCCC1 | 4% | -5% | -6%[11.6 µM] | -4% | -8% | ? | · | · | · | · | ·
O=C(NCc1ccco1)C1CCCCN1S(=O)(=O)c1ccc(F)cc1 (configuration not stated) | 7% | ? | -5% | 13% | 0% | 0 | · | · | · | · | -10%
COc1ccc(N2Cc3cccc(C(=O)O)c3C2=O)cc1 | -16% | 14µM* | 50µM* | 13µM* | 16µM* | ? | 4% | -1% | 4µM* | ? | 4.5µM* | BLM inh-2=16µM*;RECQ1 conf=25µM*;RECQ1 ADP FP=-32%[91.9 µM]
CNc1nc(N/N=C/c2cc([N+](=O)[O-])ccc2F)nc(Nc2ccccc2)n1 | -2% | · | 4% | · | · | -20 | · | · | · | · | ·
NNC(=O)c1cc(O)c(O)c(O)c1 | 22µM* | 3.2µM* | -16%[57.1 µM] | 0.89µM* | ? | -17 | 3% | 164% | 4µM* | 5% | · | RECQ1 conf=8%[114 µM];RECQ1 ADP FP=-11%[91.9 µM]
Cc1c(C(=O)OCc2ccccc2)[nH]c2c1C(=O)CC(c1ccco1)C2 (configuration not stated) | ? | 32µM* | 50µM* | 25µM* | -24% | -51* | 6% | 3% | 14µM* | -40% | ?
O=C(CN1C(=O)S/C(=C/C=C/c2ccccc2)C1=O)Nc1ccc(C(=O)O)cc1 | -33% | i | -30% | 4% | -13% | -9 | · | · | · | · | ·
CCOc1ccc(-c2csc(-c3c(N)c(C(=O)c4ccc5c(c4)OCO5)n4ccccc34)n2)cc1 | -6% | · | · | · | -2% | · | · | · | · | · | ·
COc1ccc(C(=O)CC(=O)c2ccc(C(C)(C)C)cc2)cc1 | -29% | 32µM* | -6% | 8.9µM* | -15% | 8 | ? | -3%[57.1 µM] | 7.9µM* | ? | ? | RECQ1 conf=13µM*;RECQ1 ADP FP=?
Cc1ccc(-c2nc(=Nc3c(C)cc(C)cc3C)sn2-c2ccccc2)cc1 | -21% | · | · | · | · | · | · | · | · | · | ·
C/C(=C1/SC(=S)N(CCC(=O)O)C1=O)c1ccc(O)cc1 | -27% | ? | ? | ? | -6% | -24 | · | · | · | · | ·
CC(=O)Nc1ccc2c(COC(=O)CC3Sc4ccccc4NC3=O)cc(=O)oc2c1 (configuration not stated) | -25% | ? | ? | ? | -9% | ? | · | · | 35µM* | · | ?
CC1(C)SC2C(N3C(=O)C(c4ccccc4)NC3(C)C)C(=O)N2C1C(=O)O (configuration not stated) | · | 14µM* | · | · | -7% | · | -8%[57.1 µM] | 14%[57.1 µM] | ? | ? | · | RECQ1 conf=89µM*;RECQ1 ADP FP=32µM*
COc1ccc2nc(N3CCCCC3)c(C#N)cc2c1 | -20% | -3% | -20% | -3% | -9% | 5 | · | · | ? | · | ·
COc1ccc(C)cc1N(CC(=O)N/N=C/c1ccccc1C(=O)O)S(=O)(=O)c1ccccc1 | 1% | 0% | 1% | 1% | -3% | -4 | · | · | · | · | · | RECQ1 conf=0%;RECQ1 ADP FP=9%
NC(=O)c1ccc2nc(NC(=O)c3ccc(N)cc3)sc2c1 | 2% | -22% | -6% | -4% | -9% | -25 | · | · | ? | · | ·
